Screens from PubChem.
S2 tox = Viability Counterscreen for Primary qHTS for Inhibitors of ATXN expression | 0.49% of 400,000 active | Potency, µM (series often up to 56.7 µM), hits mostly cytotoxic | S2 cells (HEK-293 line with an ATXN2-luciferase reporter) viability, CellTiter-Fluor protease fluorescence, 24 h; note: nearly all actives have a fitted effect of over 40% in size
HT1080 IDH1KD tx = qHTS for induction of synthetic lethality in tumor cells producing 2HG: qHTS for the HT-1080-IDH1KD cell line | HT-1080 IDH1 knockdown viability, ATP luminescence, 48 h | Potency, µM (series often up to 46.1 µM), inactives show top-dose activity, negative = toxicity, actives largely listed as cytotoxic | 2% of 360,000 active | AID 686971, 2013;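 note: 0% = DMSO wells and -100% = cell-free medium wells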
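Assay cells: HT-1080 with IDH1 knockdown, 750 per well, RPMI/5% FBS. Exposure: 48 h at 37 °C following 2 h pre-incubation. Read: CellTiter-Glo luminescence; fitted concentration-response, curve class assigned.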
KB-V1 MDR tox = qHTS assay for MDR1-selective chemotherapeutics: Primary screen using the drug-selected MDR subline cells KB-V1; KB-V1 MDR cells viability, CellTiter-Glo, 72 h; Potency, µM (series often up to 46.1 µM), usual class: cytotoxic; 3.4% of 400,000 active; note: % is set by controls: 0 for no effect and ±100 for the full control effect; nearly all actives have a fitted effect of over 60% in size
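Drug-selected KB-V1 cells, grown in DMEM lacking phenol red with 10% FBS, receive compound titrations; after three days at 37 degrees C, surviving cell ATP is quantified by CellTiter-Glo luminescence and responses normalized and curve-fitted.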
ATXN2 expr inh = Primary qHTS for Inhibitors of ATXN expression | 0.72% of 360,000 active | HEK-293 ATXN2-luciferase reporter, luminescence, 24 h | Potency, µM (doses to about 57 µM), inactives show at the top dose activity change, negative = inhibition, most hits filed as inhibitors; note: % is set by controls: 0 for no effect and ±100 for the full control effect; nearly all actives have a fitted effect of over 55% in size
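qHTS (up to 57 uM final) was run with 24 h compound exposure of reporter cells at 37 °C. Each well was multiplexed: SteadyGlo luminescence measured ATXN2-luciferase expression after a fluorogenic Gly-Phe-AFC viability readout (25 uM final).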
HT1080NT lethal = qHTS for induction of synthetic lethality in tumor cells producing 2HG: qHTS for the HT-1080-NT fibrosarcoma cell line | HT-1080-NT fibrosarcoma viability, CellTiter-Glo ATP luminescence, 48 h | Potency, µM (series often up to 46.1 µM), without a hit: at the top dose activity, negative = less viability, actives largely listed as cytotoxic | 1.6% of 360,000 active | AID 686970, 2013;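 note: NT is the 2HG producing partner of a matched IDH1 knockdown line; 0% = DMSO-treated cells and -100% = media-only wells without cells; nearly all actives have a fitted effect of over 55% in size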
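Toxicity toward the 2HG-producing NT line was scored as %Activity, normalised to DMSO and no-cell wells, from CellTiter-Glo luminescence after 48 hours' treatment.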
KB-3-1 tox = qHTS assay for MDR1-selective chemotherapeutics: Primary screen using the parental adenocarcinoma cell KB-3-1. KB-3-1 viability, CellTiter-Glo ATP luminescence, 72 h. Potency, µM (series often up to 46.1 µM), hits mostly cytotoxic. AID 1347075, 2019. 1.4% of 400,000 active; note: % is set by controls: 0 for no effect and ±100 for the full control effect; nearly all actives have a fitted effect of over 60% in size
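Here the drug-naive KB-3-1 line serves as comparator for MDR sub-line selectivity; cells received compound titrations, 72 h at 37 °C, then CellTiter-Glo readout.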
Active calls of the source: *; i = inactive; ? = inconclusive; . = no result shown; ! = not confirmed by another sample; [ ] = another dose, or the depositor's remark. Rows were chosen to be rich in hits. Some 6.2% of all compounds tested hit in one or more screens of this group. Calls come from the whole dose curve; as a rule, active = well fitted curve in the direction sought with a large enough effect; inconclusive = small, poorly fitted or top-dose-only effect, or another doubt; inactive = no such curve, though single readings can be large; an effect the other way counts as inactive or inconclusive. Potency is the fitted concentration of half-maximal effect.

SMILES | S2 tox | HT1080 IDH1KD tx | KB-V1 MDR tox | ATXN2 expr inh | HT1080NT lethal | KB-3-1 tox
CCOc1ccccc1N(CC)C(=O)c1cc2c(=O)n(CC)c3ccccc3c2s1 | ? | . | 21µM* | ? | . | ?
COc1ccc(CCCc2nnc(SCC(=O)Nc3cccc(F)c3C)o2)cc1 | i | . | i | 8% | . | i
Cc1ccc(S(=O)(=O)Nc2ccc(S(=O)(=O)NC(C)(C)C)cc2)cc1 | i | 3% | 18µM* | -2% | -6% | ?
CC1=C(C(=O)N2CCOCC2)CC(CC(=O)NC(c2ccccc2)c2ccccc2)C(=O)N1CCC1=CCCCC1 (stereo not given) | i | -17% | 10µM* | -11% | -19% | i
Cc1ccc(-n2nc(C)c3c(C)cc(=O)n(CC(=O)Nc4ccc(Br)cc4F)c32)cc1 | i | . | i | 13% | . | i
CCOC(=O)CSC1=C(C#N)C(c2ccccc2OC)CC(=O)N1 (stereo not given) | i | 18µM* | ? | -13% | ? | ?
CCN(CC)S(=O)(=O)c1ccc(OC)c(NC(=O)CSc2cc(Cl)ccc2Cl)c1 | i | 3% | 13µM* | 11% | -8% | i
CCCN(CCC)C(=O)C1CCN(c2cc(C)nc3c(-c4ccc(Cl)cc4)c(C)nn23)CC1 | ? | . | i | -3% | . | i
O=C(CCCN1C(=O)c2cccc3cccc(c23)C1=O)N1CCN(c2ccccc2)CC1 | i | -5% | i | -13% | 1% | i
COc1ccc(-n2nnnc2SCC(=O)NC2CC2)cc1 | i | -3% | i | 3% | 2% | i
Cc1ccc(-c2nc(NCCN3CCOCC3)c3ccccc3n2)cc1 | ? | ? | i | -22% | ? | i
CCn1c(Nc2ccccc2Cl)nc2ccccc21 | i | 11% | i | -11%[11.3 µM] | 3% | i
CCN1CCN(Cc2ccc(NC(=O)c3ccc(C)c(NC(=O)c4cc(-c5ccc(Br)cc5)n[nH]4)c3)cc2C(F)(F)F)CC1 | 25µM* | -26% | ? | 32µM* | -18% | ?
Cc1c(C(=O)NCCC2=CCCCC2)oc2ccc(S(=O)(=O)N3CCC4(CC3)OCCO4)cc12 | i | -27% | 16µM* | ? | -11% | ?
O=C(Nc1ccc(N2CCOCC2)cc1)Nc1ccc2nc(-c3ccco3)c(-c3ccco3)nc2c1 | i | 5µM* | ? | -36% | 2.8µM* | ?
CCN(CC)c1ccc(-n2c(C)c(C(C)=O)c(C(C)=O)c2C)cc1 | ? | -6% | 18µM* | -16% | -8% | ?
Cc1ccc(Cl)cc1NC(=O)c1cnn2c1NC(c1ccco1)CC2C(F)(F)F (stereo not given) | i | -14% | i | -12% | -19% | i
COc1ccc(-c2noc(C3CCCN(C(=O)c4ccccc4OC)C3)n2)cc1OC (stereo not given) | i | -23% | i | 20% | -3% | i
CCCCN1/C(=C/c2ccc3ccccc3[n+]2CC)Sc2ccccc21 | 16µM* | 15µM* | i | ? | ? | i
C=CCNC(=O)/C(=C/c1cn(-c2ccccc2)nc1-c1cccc([N+](=O)[O-])c1)NC(=O)c1ccccc1 | i | 11% | 16µM* | 7% | 5% | i
O=C1NC(Cc2ccccc2)C(=O)Nc2ccc(Br)cc21 (stereo not given) | i | 4% | i | . | 8% | i
COc1ccc(-c2cc(C(F)(F)F)nc(S(C)(=O)=O)n2)cc1 | 18µM* | ? | ? | ? | 18µM* | ?
